# The whole screen tested about 30,000 compounds, of which about 110 (0.37%) were called active. What follows is part of a selection rich in actives, with near analogues and random picks from the rest. A number with no mark means an inactive call.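 The calls were made as follows: active = delta delta Cp rounded down to an integer at or above 3, about 3 SD of DMSO wells; inactive = the rest.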
# Experiment: YB-1 transcript reduction by qRT-PCR – cell-based, fluorescence, primary screen (AID 434959);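 also: higher means less YB-1 transcript or more CDIP transcript relative to DMSO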
# Conditions: U2OS, qRT-PCR YB-1 vs CDIP delta delta Cp, 16 h; active compounds read high; zero = DMSO, each unit about twofold
row,SMILES,delta Cp (YB-1 minus CDIP)
1,C[C@H]1CN([C@@H](C)CO)C(=O)Cc2cc(NC(=O)CCCN(C)C)ccc2O[C@@H]1CN(C)Cc1ccc(-c2ccccc2)cc1,-1.08
2,COc1cccc(NC(=O)N(C)C[C@@H]2OCc3cn(nn3)CCCC(=O)N([C@@H](C)CO)C[C@H]2C)c1,0.0991
3,COC(=O)CCCCCCC(=O)N/N=C/c1ccc(C(=O)O)cc1,-0.219
4,COc1ccc(NC(=O)Nc2cccc3c2O[C@H](CN(C)Cc2ccncc2)[C@@H](C)CN([C@@H](C)CO)C3=O)cc1,-0.239
5,C/C=C(/C)C(=O)O[C@H]1CC(C)(C)C[C@H]2C3=CCC4[C@@]5(C)CC[C@H](O[C@@H]6O[C@H](C(=O)O)[C@@H](O[C@@H]7O[C@H](CO)[C@H](O)[C@H](O)[C@H]7O[C@@H]7O[C@H](CO)[C@@H](O)[C@H](O)[C@H]7O)[C@H](O)[C@H]6O[C@@H]6O[C@@H](C)[C@H](O)[C@@H](O)[C@H]6O)C(C)(C)C5CC[C@@]4(C)[C@]3(C)[C@@H](OC(C)=O)[C@@H](O)[C@@]12COC(C)=O (stereo partly specified),-0.219
6,Cc1noc(C)c1NC(=O)Nc1ccc2c(c1)C(=O)N([C@@H](C)CO)C[C@@H](C)[C@H](CN(C)C(=O)NC(C)C)O2,-0.101
7,C[C@H]1CN([C@@H](C)CO)C(=O)c2cc(NC(=O)CCC(F)(F)F)ccc2O[C@H]1CN(C)Cc1ccc(C(=O)O)cc1,-0.0494
8,COc1ccc(CN(C)C[C@H]2Oc3c(NS(=O)(=O)c4ccccc4)cccc3C(=O)N([C@H](C)CO)C[C@@H]2C)cc1,0.263
9,Cc1noc(C)c1S(=O)(=O)N(C)C[C@H]1OCCCC[C@@H](C)Oc2ccc(NC(=O)C3CCCCC3)cc2C(=O)N([C@H](C)CO)C[C@@H]1C,0.386
10,O=C(O)CCCCCC(=O)N/N=C/c1ccco1,0.15
11,Cc1ncc(CO)c(/C=N/NC(=O)c2ccc(C(=O)NO)cc2)c1O,0.181
12,CC(=O)N1[C@@H](c2ccc(C)cc2)SC(C)(C)[C@@H]1C(=O)O,-0.179
13,C[C@H]1CN([C@@H](C)CO)C(=O)c2cccc(NC(=O)Nc3ccccc3)c2O[C@H]1CN(C)C(=O)Nc1cccc2ccccc12,0.0743
14,COc1cccc(-c2cnc3c(c2)C(=O)N([C@H](C)CO)C[C@H](C)[C@H](CN(C)S(=O)(=O)c2cccc(F)c2)O3)c1,-0.156
15,C[C@@H]1CN([C@H](C)CO)C(=O)c2cc(NC(=O)Cc3ccccc3)ccc2O[C@@H]1CN(C)CC1CCCCC1,-0.0442
16,[N-]=[N+]=Nc1ccccc1C[C@@]1(C(=O)NCc2ccccc2)N=C(c2ccc(OCCCO)cc2)O[C@@H]1c1ccccc1,-0.629
17,CCOC(=O)c1cnn2c(C(F)(F)F)cc(C)nc12,-0.121
18,C=C(CC/C=C(\C)C(=O)O)C1(O)CC=C(C)CC1 (stereo unspecified),-0.182
19,CCOC(=O)c1cc(=O)c2ccc(OCc3ccccc3)cc2o1,0.522
20,CC1(C)CC(=O)c2ccc(O)cc2O1,1.96
21,COc1ccc(S(=O)(=O)Nc2ccc3c(c2)CC(=O)N([C@H](C)CO)C[C@H](C)[C@H](CN(C)C(=O)Nc2ccccc2)O3)cc1,0.185

row,SMILES,delta Cp (YB-1 minus CDIP)
1,C[C@H]1CN([C@@H](C)CO)C(=O)Cc2cc(NC(=O)Nc3ccc(F)cc3)ccc2O[C@H]1CN(C)S(=O)(=O)c1ccccc1,-0.124
2,C[C@H](CO)N1C[C@H](C)[C@H](CN(C)C(=O)Nc2ccc(C(F)(F)F)cc2)Oc2ccc(N(C)C)cc2CC1=O,0.00881
3,O=C(NO)c1ccc(C(=O)N/N=C/c2ccc(Br)cc2)cc1,-0.432
4,C[C@H](CO)N1C[C@H](C)[C@H](CN(C)CC2CC2)Oc2ccc(NS(=O)(=O)c3ccccc3)cc2CC1=O,-0.128
5,C[C@@H]1CCCCO[C@@H](CN(C)S(=O)(=O)c2cccs2)[C@@H](C)CN([C@H](C)CO)C(=O)c2cc(NC(=O)Nc3ccc(F)cc3)ccc2O1,-0.356
6,C[C@@H]1CN([C@@H](C)CO)C(=O)Cc2cc(NC(=O)C3CCCCC3)ccc2O[C@@H]1CN(C)Cc1ccc(-c2ccccc2)cc1,-0.443
7,Cc1noc(C)c1S(=O)(=O)Nc1ccc2c(c1)CC(=O)N([C@@H](C)CO)C[C@H](C)[C@H](CN(C)C(=O)Nc1cccc3ccccc13)O2,-0.29
8,Cc1onc(-c2c(Cl)cccc2Cl)c1C(=O)N=S(C)(C)=O,-0.447
9,C[C@H](CO)N1C[C@H](C)[C@H](CN(C)CC2CCCCC2)Oc2ccc(NC(=O)CCCCCC(=O)Nc3ccccc3N)cc2CC1=O,-0.217
10,C=CC(C)(O)CCC1(C)C2=C(C(OC(C)=O)C(OC(C)=O)C1C)C(C)(C)CCC2 (stereo unspecified),-0.399
11,COc1cc(O[C@@H]2O[C@H](CO[C@H]3OC[C@](O)(COC(=O)c4ccc(O)c(OC)c4)[C@H]3O)[C@@H](O)[C@H](O)[C@H]2O)ccc1O,0.323
12,O=C(CCCCCCC(=O)Nc1ccccc1O)N/N=C/c1ccc2c(c1)Cc1ccccc1-2,0.456
13,CC(C)NC(=O)N(C)C[C@H]1Oc2ccc(NC(=O)CCCCCC(=O)Nc3ccccc3N)cc2CC(=O)N([C@@H](C)CO)C[C@H]1C,0.0201
14,C[C@H]1CN([C@@H](C)CO)C(=O)CCCn2cc(nn2)CO[C@H]1CN(C)S(=O)(=O)c1ccc2ccccc2c1,0.00166
15,C[C@H](CO)N1C[C@H](C)[C@@H](CN(C)S(=O)(=O)c2ccccc2)Oc2c(NS(=O)(=O)c3cn(C)cn3)cccc2C1=O,0.133
16,C[C@H](CO)N1C[C@H](C)[C@H](CN(C)C(=O)Nc2ccccc2)Oc2ccc(NC(=O)CCN3CCOCC3)cc2CC1=O,-0.228
17,Cc1noc(C)c1S(=O)(=O)Nc1ccc2c(c1)CC(=O)N([C@@H](C)CO)C[C@H](C)[C@H](CN(C)S(=O)(=O)c1ccc(Cl)cc1)O2,0.105
18,COC(=O)C1=C(C)NC2=C(C(=O)CC(C)(C)C2)C1c1ccncc1 (stereo unspecified),-0.233
19,Cc1noc(C)c1NC(=O)Nc1ccc2c(c1)CC(=O)N([C@H](C)CO)C[C@@H](C)[C@@H](CN(C)Cc1ccncc1)O2,-0.309
20,O=C1O[C@@H](c2ccccc2)[C@@H](c2ccccc2)N2[C@@H](c3ccccc3OCCO)[C@]3(C(=O)Nc4ccc(C#CC5(O)CCCCCC5)cc43)[C@@H](C(=O)N3CCN(c4ncccn4)CC3)[C@H]12,-0.244
21,COc1cc(OC)c(/C=N/NC(=O)CCCCCCC(=O)Nc2ccccc2O)c(OC)c1,-0.14

row,SMILES,delta Cp (YB-1 minus CDIP)
1,C[C@@H]1CN([C@@H](C)CO)C(=O)c2cccc(NC(=O)Nc3cccc4ccccc34)c2O[C@@H]1CN(C)CC1CC1,0.192
2,C[C@@H]1CN([C@@H](C)CO)C(=O)c2cccc(NC(=O)CCCCCC(=O)Nc3ccccc3N)c2O[C@@H]1CN(C)CC1CCCCC1,-0.278
3,C[C@H]1CN([C@@H](C)CO)C(=O)Cc2cc(NS(C)(=O)=O)ccc2O[C@@H]1CN(C)S(=O)(=O)c1ccc(Cl)cc1,0.259
4,COc1ccc2c(c1)C(=O)CC(c1ccccc1)O2 (stereo unspecified),-0.382
5,C[C@H]1CN([C@@H](C)CO)C(=O)c2cc(NC(=O)C3CCCCC3)ccc2O[C@H]1CN(C)S(=O)(=O)c1cn(C)cn1,-0.0642
6,C[C@H]1CN([C@@H](C)CO)C(=O)Cc2cc(NS(=O)(=O)c3cccs3)ccc2O[C@H]1CN(C)Cc1ccncc1,0.635
7,CC(C)(C)C(=O)CSc1nc2ccccc2c(=O)n1CC1CC1,-0.316
8,Cc1ccc(S(=O)(=O)Nc2ccc3c(c2)C(=O)N([C@H](C)CO)C[C@H](C)[C@H](CN(C)S(=O)(=O)c2ccc(F)cc2)O3)cc1,0.151
9,O=C(N/N=C/c1ccc([N+](=O)[O-])s1)c1ccccc1O,0.165
10,COc1cc([C@H](Cc2ccccc2)NC(C)=O)oc(=O)c1,7.24 (active)
11,C[C@@H]1CN([C@H](C)CO)C(=O)CCCn2nncc2CO[C@@H]1CN(C)C(=O)OCc1ccccc1,0.0587
12,C[C@H](CO)N1C[C@H](C)[C@H](CN(C)CC2CCCCC2)Oc2ccc(NC(=O)CCN3CCOCC3)cc2CC1=O,0.315
13,O=C(O)CCCCCCC(=O)N/N=C/c1cccs1,-0.0775
14,O=C(O)CCCCCC(=O)N/N=C/c1ccncc1Br,-0.0121
15,Cc1ccc(S(=O)(=O)Nc2cccc3c2O[C@@H](CN(C)S(=O)(=O)c2cccs2)[C@@H](C)CN([C@@H](C)CO)C3=O)cc1,-0.365
16,Cc1noc(C)c1S(=O)(=O)Nc1ccc2c(c1)C(=O)N([C@@H](C)CO)C[C@@H](C)[C@H](CN(C)C(=O)Nc1cccc3ccccc13)O2,0.0124
17,C[C@@H]1CN([C@@H](C)CO)C(=O)Cc2cc(NC(=O)C3CC3)ccc2O[C@@H]1CN(C)S(C)(=O)=O,0.012
18,COC(=O)[C@@]1(CCS(=O)(=O)c2ccccc2)N=C(c2ccc(OCCCO)cc2)O[C@H]1c1ccccc1N=[N+]=[N-],-0.253
19,C[C@@H]1CN([C@H](C)CO)C(=O)c2cccc(NC(=O)CCCCCC(=O)Nc3ccccc3N)c2O[C@@H]1CN(C)C(=O)Nc1ccccc1,0.438

# — PubChem BioAssay AID434959 (Broad Institute, 2010)
